Laboratory results from ChEMBL document CHEMBL4513216, “Probing the Open Global Health Chemical Diversity Library for Multistage-Active Starting Points for Next-Generation Antimalarials” (ACS Infect Dis, 2020).
The campaign covered roughly 68,000 compounds. About 2,700 (4%) showed an effect of 50% or more. For the sample, strong results were picked, then their nearest neighbours and some compounds at random.

system: Plasmodium berghei; assay: Screen against P. berghei liver stage (PbLuc), transformed with Luciferase, at 2uM; type: functional, HepG2; conditions: tested at 2 uM

| Structure (SMILES) | INHIBITION [%] |
| --- | --- |
| CC(NC(=O)N1CCc2ccccc2C1)c1nncn1C (centres undefined) | -56.96 |
| OC[C@H]1CN(Cc2c(Cl)cncc2Cl)C[C@H]1CN1CCCC1 | 72.91 |
| COCCSCC(=O)NCc1ccc(N(C)C)cc1 | 47.04 |
| CC(C)SCC(=O)NCc1cc2n(n1)CCCN(C1CCCCC1)C2 | 50.02 |
| Cc1ccc(C(=O)NCCC2CCN(C)CC2)cc1N(C)S(C)(=O)=O | 36.05 |
| Cc1ccc(C2CN(C(=O)NCc3nnc4ccccn34)CCO2)o1 (centres undefined) | 26.03 |
| CC(c1cccc(O)c1)N(C)S(N)(=O)=O (centres undefined) | -21.47 |
| Cc1nc(Nc2nccs2)cc(C2CCCN2)n1 (centres undefined) | -26.8 |
| Cc1cc(C)cc(N2CC(c3nnc(N)s3)CC2=O)c1 (centres undefined) | 35.41 |
| COC(=O)c1ccn(COc2ccccc2Cl)n1 | 8.41 |
| Cc1ccc(C(=O)N2CCCCC2c2[nH]ncc2S(C)(=O)=O)cn1 (centres undefined) | 19.75 |
| CC(NC(=O)N1CCc2sccc2C1)c1nncn1C (centres undefined) | 64.21 |
| COCC(=O)N1CCN(C(C)C(=O)NC(C)C)CC1 (centres undefined) | 61.91 |
| O=C(N1CCCC1)N1CCOCC2(C1)CN(c1ccccc1)C(=O)CO2 (centres undefined) | 56.38 |
| CCOC(=O)c1ccccc1NC(=O)CN(C)Cc1ccccc1Cl | 16.25 |
| Nc1nc(CCC(=O)N2C[C@H](c3ccccc3)[C@@H](N)C2)cs1 | -10.1 |
| Cc1cn(CC(=O)Nc2cc(C(C)(C)C)nn2C)cn1 | 53.66 |
| Cn1ccnc1CN(CCO)C(=O)c1cnc2ccccc2c1 | 29.71 |
| CCS(=O)(=O)c1ccccc1C(=O)NCc1ccnc(N(C)C)c1 | 56.67 |
| Cc1ncc2c(n1)CN(Cc1nc(-c3ccsc3)oc1C)CC2 | 31.05 |
| Cc1cn[nH]c1C1CCCCN1C(=O)CCc1c(C)n[nH]c1C (centres undefined) | 5.34 |
| Cc1ccc(CN2CCCC23CCN(S(=O)(=O)c2ccccc2)C3)o1 (centres undefined) | -30.74 |
| CCOc1cccc(C(C)NC(=O)N2CCC(C(N)=O)CC2)c1 (centres undefined) | -31.3 |
| CC(C)NC(=O)c1nc(Cn2c(C(F)F)nc3ccccc32)no1 | 51.42 |
| O=C1CCCN1Cc1nnn2c1CN(c1ncccn1)CCC2 | 1.48 |
| CN1CCC(c2nnc3ccc(C(=O)N4CCCCC4)cn23)C1 (centres undefined) | 23.43 |

| Structure (SMILES) | INHIBITION [%] |
| --- | --- |
| NC(=O)CC1CCN(C(=O)c2csc(-c3ccccc3F)n2)CC1 | 51.96 |
| O=C(c1cnccn1)N1CCCC(Cc2cccc3ncccc23)C1 (centres undefined) | -3.58 |
| c1cc(CN2CC[C@H]3O[C@@H](COCC4CCOCC4)CC[C@H]32)ccn1 | -5.17 |
| Cc1cn(CC(=O)NC2CCN(C(=O)C3CC3)CC2)c2ccccc12 | 41.44 |
| O=C(CCN1CCCC1c1cccs1)N1CCc2sccc2C1 (centres undefined) | 7.54 |
| CNC(=O)[C@@H]1C[C@H](N)CN1S(=O)(=O)c1cc(C)c(Cl)cc1C | 25.45 |
| O=C(NCc1nnc2ccccn12)N1CCc2sccc2C1 | 30.31 |
| CC(C)(C)c1n[nH]c(C2CN(C(=O)CCc3ccco3)CCO2)n1 (centres undefined) | 0.74 |
| CCc1nc(C2CCCN2CCn2cncn2)no1 (centres undefined) | 58.49 |
| CC(=O)NCC1CCC2(CCN(c3ncnc4oc(C)nc34)CC2)O1 (centres undefined) | -7.91 |
| CCn1c(CN2CCN(C(=O)C3CCC3)CC2)nc2c(F)cccc21 | 10.22 |
| CC(C)(C)C(=O)NCCCn1cncn1 | 32.55 |
| Cc1noc(C)c1C(=O)N1CC[C@H]2C[C@@H](c3nccs3)O[C@@H]2C1 | -17.88 |
| CC[C@@H](CO)NC(=O)c1cc(COc2ccc(OC)cc2Cl)[nH]n1 | 69.67 |
| CC(C)NC(=O)N1CCCC(c2nnc(CN3CCOCC3)n2C)C1 (centres undefined) | 10.02 |
| CCCOc1cc(C)ccc1NC(=O)N(C)Cc1cnn(C)c1 | -31.72 |
| Cc1ncc(CNC(=O)CCc2cccc(F)c2)c(C2CCCN2C)n1 (centres undefined) | 7.21 |
| Cc1cc(C[C@@H]2COC[C@H]2NCc2ccc(Cl)c(Cl)c2)on1 | -44.61 |
| Fc1ccc(OCCNC2CCN(Cc3ccccn3)CC2)c(F)c1 | -31.26 |
| CCS(=O)(=O)CCN(CC1CCCO1)C1CCCC1 (centres undefined) | -19.27 |
| Cc1cc(C[C@@H]2COC[C@H]2NCc2ccc(C)c(C)c2)on1 | 53.24 |
| CCC(CO)NC(=O)c1cc(COc2ccc(OC)cc2Cl)[nH]n1 (centres undefined) | 45.82 |
| COc1ccc(Cl)cc1NCC(=O)NCCNc1ncccn1 | -5.6 |
| CS(=O)(=O)NC(=O)c1ccn(-c2ccccc2Cl)n1 | -61.69 |
| CC(C)(C)c1n[nH]c(C2CN(C(=O)CCC3CC3)CCO2)n1 (centres undefined) | 60.31 |
| Cc1ncsc1CCN(C)C(=O)C(c1cccnc1)N1CCOCC1 (centres undefined) | -13.13 |

| Structure (SMILES) | INHIBITION [%] |
| --- | --- |
| Cc1ncc(CNCC(=O)NC2CCCCC2)n1-c1ccccc1 | 21.97 |
| CCCS(=O)(=O)N1CCCC1c1cccc(N(C)C)c1 (centres undefined) | -46.3 |
| Cc1nc(C(=O)N2CCCCC2c2ccc(CN(C)C)cc2)c(C)o1 (centres undefined) | 46.21 |
| CS(=O)(=O)Cc1ccc(NC(=O)c2cccnc2)cc1F | -35.1 |
| Cc1ccc(CN2C[C@@H]3CCN(Cc4cccnc4)C(=O)[C@H]3C2)s1 | 41.38 |
| CS(=O)(=O)N1CC(c2n[nH]c3ncccc23)C1 | 31.98 |
| CCN(C(=O)c1cccc2c1OCO2)c1ccccc1 | -0.15 |
| O=C(N[C@@H]1CN(Cc2ccco2)[C@@H]2CCCO[C@@H]21)c1cscn1 | -2.81 |
| CNC(=O)NCC(=O)N1CCCC1Cc1cccc(F)c1 (centres undefined) | 41.21 |
| Cc1nccc(NCc2cncc3c2CCN(CC2CCOC2)C3)n1 (centres undefined) | 22.23 |
| OCCC[C@@H]1CN(c2ncc(Cl)cc2Cl)CC[C@@H]1N1CCOCC1 | -69.21 |
| CCCn1c(C)c(CC(=O)NCCOC)c2c1CC(C)(C)CC2=O | 18.91 |
| Cc1nnc(C2Cc3ccccc3CN2Cc2ncc(Cl)n2C)o1 (centres undefined) | 27.59 |
| CC(NC(=O)c1ccc(Cl)cc1)c1nnc(SCC(N)=O)n1C (centres undefined) | 14.46 |
| CS(=O)(=O)c1cnc(N2CCCC2)nc1C1CCN(C(=O)C2CC2)CC1 | -44.33 |
| CCS(=O)(=O)Nc1cnn(Cc2cccc(Cl)c2)c1 | 20.19 |
| CN(Cc1ccoc1)C(=O)C1CC(=O)N(Cc2ccncc2)C1 (centres undefined) | 10.91 |
| CC(C)CC(C)N(C)C(=O)CCn1cccn1 (centres undefined) | 62.51 |
| CCN1CCc2cc(-c3cncn3CC(=O)NC(C)(C)C)ccc21 | 25.72 |
| Cc1ccc(C(=O)N2CCN(Cc3ccsc3)CC2)n1C | 43.52 |
| CN(CCc1ccccc1)Cc1cc(C(=O)N2CCCC2(C)C)no1 | 61.89 |
| CCc1ccc(C(=O)N2CCN(CCO)CC2)o1 | 31.7 |
| CS(=O)(=O)NCC1CCCN(C(=O)Nc2ccccc2Cl)C1 (centres undefined) | -7.21 |
| COCc1cnc2n1CCN(C(=O)c1cnc3ccccc3c1)C2C (centres undefined) | -17.69 |
| CCS(=O)(=O)N1CCC2(CC1)CN(CC1CCOC1)c1ccccc12 (centres undefined) | 17.89 |
| CN1CC(C(=O)NCc2ccnc(-n3cccn3)c2)CC1=O (centres undefined) | 67.99 |

| Structure (SMILES) | INHIBITION [%] |
| --- | --- |
| CSC(C)C(=O)NCc1ccnc(N2CCN(C)CC2)c1 (centres undefined) | 22.29 |
| O=S1(=O)CCN2C(=N1)Oc1ccc(Cl)cc12 | 22.96 |
| CCCC(=O)N1CCC2(CC1)OCCO2 | 38.51 |
| Cc1nc(C)n(CC2CCCCN2Cc2cn3ccccc3n2)n1 (centres undefined) | -0.05 |
| Cc1ncc(CNCC2CCC(C(N)=O)CC2)n1-c1ccccc1 (centres undefined) | 72.05 |
| CCn1c(NCc2cccnc2)nc2c(C)nn(C)c2c1=O | 24.79 |
| CN(C)CCC1CCCCN1Cc1cnc(-c2ccccn2)nc1 (centres undefined) | 53.12 |
| O=C1COC2(COCCN(c3cnccn3)C2)CN1c1cccc(F)c1 (centres undefined) | 50.81 |
| COCCNC(=O)[C@H]1C[C@@H]2CCN(CCc3ccccc3)C[C@H]2O1 | -56.44 |
| COc1ccc(C(=O)N2CCOc3ccncc32)cc1 | -21.39 |
| CCn1ncc2c1C(COCC1CC1)N(Cc1ccccn1)CC2 (centres undefined) | 1.74 |
| Cc1ccnc(C2CCN(c3ccnc(C)n3)C2)n1 (centres undefined) | 17.24 |
| CC[C@@H](c1ccccc1)n1c(CCN)n[nH]c1=O | 31.69 |
| Cc1ccc(CN(C(=O)NC2CCS(=O)(=O)C2)C2CC2)o1 (centres undefined) | 1.88 |
| Cn1ncnc1CNc1ccc2c(c1)N(C(=O)OC(C)(C)C)CCC2 | 33.49 |
| Cc1nc(NCc2ccccn2)c2c(n1)c(C)nn2C | -40.15 |
| O=C([C@H]1COC[C@H]2CN(c3ccncn3)C[C@H]21)N1CCCC1 | 53.55 |
| CCc1ncncc1C(=O)N1CCCN(Cc2ccc(C#N)cc2)CC1 | 68.24 |
| CNc1cccc(C2CCCN(C(=O)c3ccn(C)n3)C2)n1 (centres undefined) | 15.64 |
| Cc1ncc(CN(C)C(=O)Nc2ccc(CN3CCOC3=O)cc2)s1 | 10.61 |
| CCC(NC(=O)C1CCN(S(C)(=O)=O)CC1)c1ccc(C)cc1C (centres undefined) | 20.49 |
| Cn1cc(CN2C[C@H]3CCN(C(=O)c4cscn4)C[C@H]3C2)cn1 | 34.24 |
| CCN(C(C)c1cccc(O)c1)S(=O)(=O)c1cccnc1 (centres undefined) | 52.83 |
| CN(Cc1ccco1)C(=O)c1ccc(=O)n(C)c1 | 1.13 |
| CC(CS(C)(=O)=O)N(C(=O)Nc1ccc(F)cc1F)C1CC1 (centres undefined) | -3.43 |
| Cc1ccc(CCNC(=O)Cn2nc(C)n(Cc3ccccc3)c2=O)o1 | -9.48 |
